Source: the supplement of paper PMC7366291
Counter-ions that a name gives are not always drawn. ± gives the standard deviation or the standard deviation of the averaged measurements.

Key:
Conditions in all cases: 25 µM; exposure: 24-48 hpf
[1] = tested on: Danio rerio Tg(wt1b:EGFP) embryo, pronephros; test: glomerular separation, fold change vs DMSO control; higher = glomeruli further apart (abnormal)
Summary of the method: (§1)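 Dechorionated Tg(wt1b:EGFP) zebrafish embryos were exposed to 25 μM compound in 0.5% DMSO, HEPES-buffered E3 with 0.003% PTU, from 24 to 48 hpf at 28.5°C. Pronephroi were imaged dorsally in agarose-filled 96-well plates (470 nm, 10 z-slices). On maximum projections, 16 reference points were set manually in Fiji and a macro computed distances and angles. Values more than 2 SD from the feature mean were excluded. Each feature is a fold change relative to the mean of same-day DMSO controls.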

[2] = tested on: Danio rerio Tg(wt1b:EGFP) embryo, pronephros; test: glomerular width (mean of left and right), fold change vs DMSO control; higher = wider glomerulus
Summary of the method: as §1

[3] = tested on: Danio rerio Tg(wt1b:EGFP) embryo, pronephros; test: fraction of imaged embryos annotated as normal kidney; higher = less nephrotoxic; extreme values may be limits of the assay
Summary of the method: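 The read-out is the proportion of embryos in each treatment manually annotated as normal-kidney. Exposure ran from 24 to 48 hpf at 28.5°C in 12-well plates, using dechorionated Tg(wt1b:EGFP) zebrafish embryos in 5 mM HEPES-buffered E3 with 0.003% PTU, 0.5% DMSO and 25 μM compound. For imaging, larvae were anaesthetised with tricaine, positioned dorsally in agarose-filled 96-well plates and captured by widefield fluorescence (470 nm, 10 z-slices), with scoring done on maximum projections.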

[4] = tested on: Danio rerio Tg(wt1b:EGFP) embryo, pronephros; test: pronephric angle neck segment to proximal convoluted tubule (mean of left and right), fold change vs DMSO control; higher = larger pronephric angle
Summary of the method: as §1

Row | Structure (SMILES) | glomerular separation [1] | glomerular width [2] | fraction of imaged embryos annotated as normal kidney [3] | pronephric angle neck segment [4]
1 | C1CCC(C(CC2CCCCN2)C2CCCCC2)CC1 (stereo not drawn) [Perhexiline maleate] | 1.12 ± 0.32 | 0.9631 ± 0.0089 | 0.909 | 1.006 ± 0.00027
2 | CC(=O)Nc1ccc(O)cc1 [Acetaminophen] | 0.86 ± 0.31 | 0.987 ± 0.037 | 1 | 0.9829 ± 0.0034
3 | CNCC[C@@H](Oc1ccccc1C)c1ccccc1 [Tomoxetine hydrochloride] | 1.04 ± 0.55 | 0.979 ± 0.023 | 0.75 | 1 ± 0.022
4 | CC1CC(OC(=O)c2ccccc2O)CC(C)(C)C1 (stereo not drawn) [Homosalate] | 0.865 ± 0.19 | 0.8777 ± 0.0016 | 0.667 | 1.15 ± 0.044
5 | c1ccc(CNc2ncnc3nc[nH]c23)cc1 [Aminopurine, 6-benzyl] | 1.17 ± 0.43 | 1.01 ± 0.042 | 0.667 | 1.02 ± 0.019
6 | CC[C@H]1OC(=O)[C@H](C)[C@@H](O[C@H]2C[C@@](C)(OC)[C@@H](O)[C@H](C)O2)[C@H](C)[C@@H](O[C@@H]2O[C@H](C)C[C@H](N(C)C)[C@H]2O)[C@](C)(O)C[C@@H](C)/C(=N\OCOCCOC)[C@H](C)[C@@H](O)[C@]1(C)O [Roxithromycin] | 0.811 ± 0.45 | 1 ± 0.014 | 0.75 | 1.02 ± 0.03
7 | CCN(CC)CCNc1ccc(CO)c2sc3ccccc3c(=O)c12 [Hycanthone] | 1.12 ± 0.27 | 0.968 ± 0.052 | 0.833 | 0.977 ± 0.059
8 | C=CCOc1ccccc1OCC(O)CNC(C)C (stereo not drawn) [Oxprenolol hydrochloride] | 0.751 ± 0.34 | 1.002 ± 0.0059 | 0.75 | 1.0054 ± 0.00047
9 | COCCOC(=O)C1=C(C)NC(C)=C(C(=O)OC/C=C/c2ccccc2)C1c1cccc([N+](=O)[O-])c1 (stereo not drawn) [Cilnidipine] | 3.85 ± 1.1 | 0.735 ± 0.012 | 0 | 1.248 ± 0.0032
10 | NS(=O)(=O)c1cc(C(=O)O)c(NCc2ccco2)cc1Cl [Furosemide] | 0.867 ± 0.13 | 0.959 ± 0.097 | 0.818 | 1.015 ± 0.01
11 | CC1(C)S[C@@H]2[C@H](NC(=O)Cc3ccccc3)C(=O)N2[C@H]1C(=O)O [Benzathine benzylpenicillin] | 0.907 ± 0.35 | 1.06 ± 0.074 | 1 | 0.951 ± 0.019
12 | CC(C)Cc1ccc([C@H](C)C(=O)O)cc1 [S-(+)-ibuprofen] | 4.34 ± 2.3 | 0.59 ± 0.021 | 0 | 1.61 ± 0.035
13 | CN1CCC(=C2c3ccccc3CCc3sccc32)CC1 [Pizotifen malate] | 1.26 ± 0.48 | 0.84842 ± 0.00054 | 1 | 1.06 ± 0.0029
14 | CCc1cc(C(N)=S)ccn1 [Ethionamide] | 0.955 ± 0.39 | 0.97628 ± 0.00041 | 0.75 | 0.96 ± 0.039
15 | CCOC(=O)OC(C)OC1=C(C(=O)Nc2ccccn2)N(C)S(=O)(=O)c2ccccc21 (stereo not drawn) [Ampiroxicam] | 0.796 ± 0.29 | 1.1 ± 0.027 | 1 | 0.963 ± 0.018
16 | CN1[C@@H]2CC[C@H]1C[C@@H](OC(=O)C(O)c1ccccc1)C2 (mixture of isomers) [Homatropine hydrobromide (R,S)] | 0.957 ± 0.29 | 1.06 ± 0.015 | 0.75 | 0.9643 ± 0.0018
17 | O=C(NCC(O)CO)c1c(I)c(C(=O)NCC(O)CO)c(I)c(N(CCO)C(=O)CO)c1I (stereo not drawn) [Ioversol] | 0.777 ± 0.33 | 1.07 ± 0.063 | 0.833 | 0.9813 ± 0.0048
18 | Nc1nc2ccc(OC(F)(F)F)cc2s1 [Riluzole hydrochloride] | 0.834 ± 0.22 | 0.964 ± 0.02 | 0.833 | 1.036 ± 0.0021
19 | CCC(=O)O[C@@H](O[P@](=O)(CCCCc1ccccc1)CC(=O)N1C[C@H](C2CCCCC2)C[C@H]1C(=O)O)C(C)C [Fosinopril] | 1.05 ± 0.44 | 1.01 ± 0.023 | 0.7 | 1.03 ± 0.013
20 | NC(=O)N1c2ccccc2CC(=O)c2ccccc21 [Oxcarbazepine] | 0.94 ± 0.28 | 1 ± 0.035 | 0.833 | 0.9454 ± 0.0088
21 | C[C@H](CCC(=O)O)[C@H]1CC[C@H]2[C@@H]3[C@H](O)C[C@@H]4C[C@H](O)CC[C@]4(C)[C@H]3CC[C@]12C [Chenodiol] | 2.11 ± 0.81 | 0.744 ± 0.025 | 0.333 | 1.04 ± 0.13
22 | c1ccc([C@H]2CN3CCSC3=N2)cc1 [Levamisole hydrochloride] | 0.699 ± 0.16 | 1.08 ± 0.018 | 0.917 | 0.979 ± 0.016
23 | CC1(C)O[C@@H]2C[C@H]3[C@@H]4C[C@H](F)C5=CC(=O)CC[C@]5(C)[C@H]4[C@@H](O)C[C@]3(C)[C@]2(C(=O)CO)O1 [Flurandrenolide] | 1.09 ± 0.49 | 1.08 ± 0.04 | 0.333 | 0.979 ± 0.1
24 | O=C(O)c1ccccc1C(=O)Nc1ccc(S(=O)(=O)Nc2nccs2)cc1 [Phthalylsulfathiazole] | 0.926 ± 0.31 | 1.02 ± 0.015 | 0.833 | 0.943 ± 0.071
25 | Cc1c(N(C)CS(=O)(=O)O)c(=O)n(-c2ccccc2)n1C [Dipyrone] | 0.952 ± 0.36 | 0.936 ± 0.012 | 0.917 | 0.993 ± 0.021
26 | CC(=O)[C@H]1CC[C@H]2[C@@H]3C[C@H](C)C4=CC(=O)CC[C@]4(C)[C@H]3[C@@H](O)C[C@]12C [Medrysone] | 1.02 ± 0.44 | 1.17 ± 0.072 | 0.417 | 0.957 ± 0.019
27 | CCOc1ccc(NC(C)=O)cc1 [Phenacetin] | 1.14 ± 0.31 | 1.0834 ± 0.00038 | 0.667 | 0.946 ± 0.022
